Assay results reported in PubChem BioAssay (NCATS).
Inconclusive results are not listed. Activity calls are given as the source filed them. The call rests on the fitted dose curve; in most records, active means well fitted inhibition curve with a large enough effect; inconclusive means small, poorly fitted or top-dose-only effect; inactive means flat fitted curve, though single readings scatter. Non-standard residues stand in square brackets, D forms with d. Residues, ends and D or L forms follow the SMILES beside them. *: point of attachment. Sta = CC(C)C[C@H](N)[C@@H](O)CC(=O)O; Isovaleryl = CC(C)CC(=O)*

assay: qHTS to identify inhibitors of the type 1 interferon - major histocompatibility complex class I in skeletal muscle: primary screen against the NCATS Pharmaceutical Collection (AID 1347407); conditions: human skeletal muscle cells, IFN-b-induced MHC-I HiBiT luminescence, 24 h; series mostly up to 45.9 µM; activity change, negative = inhibition: at the top concentration
Summary of the method: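 Immortalized human myoblasts (C25cl48) with HiBiT knocked into endogenous HLA-B*08:01 were stimulated with 4.0 ng/ml IFN-beta and treated with compounds ([…] top 46 uM) for 24 hrs at 37 C. HiBiT lytic luminescence read.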
On the % scale 0 is the no-effect control and ±100 the full control effect.

Row | SMILES | activity change, negative = inhibition
1 | Cc1cc(C2CCCCC2)n(O)c(=O)c1 | -3.66% (inactive)
2 | N=C(N=C(N)N)N1CCOCC1 | -2.19% (inactive)
3 | O=C(NCCO[N+](=O)[O-])c1cccnc1 | -0.507% (inactive)
4 | COC1=C(OC)C(=O)C(CCCCCCCCCCO)=C(C)C1=O | -6.78% (inactive)
5 | Cc1cccc(C)c1OCC(=O)N[C@@H](Cc1ccccc1)[C@@H](O)C[C@H](Cc1ccccc1)NC(=O)[C@H](C(C)C)N1CCCNC1=O | -4.33% (inactive)
6 | N=C(N)c1ccc2cc(OC(=O)c3ccc(N=C(N)N)cc3)ccc2c1 | 0.469% (inactive)
7 | CCCCC(CC)COC(=O)C(C#N)=C(c1ccccc1)c1ccccc1 (configuration not stated) | -16.9% (inactive)
8 | CCN(CC)CCOc1ccc(Cc2ccccc2)cc1 | 0.294% (inactive)
9 | CC(C)CC(=O)N[C@H](C(=O)N[C@H](C(=O)N[C@@H](CC(C)C)[C@@H](O)CC(=O)N[C@@H](C)C(=O)N[C@@H](CC(C)C)[C@@H](O)CC(=O)O)C(C)C)C(C)C (Isovaleryl-VV[Sta]A[Sta]-OH) | 0.489% (inactive)
10 | CCCc1cc(=O)[nH]c(=S)[nH]1 | 1.21% (inactive)
11 | CC(C)[C@H](N)C(=O)OCCOCn1cnc2c(=O)[nH]c(N)nc21 | 14.9% (inactive)
12 | CN1CCC(=C2c3ccccc3CCc3sccc32)CC1 | 8.88% (inactive)
13 | Cc1cc2cc3c(C)cc(=O)oc3c(C)c2o1 | -5.91% (inactive)
14 | NC(=O)Cc1cccc(C(=O)c2ccccc2)c1N | -0.653% (inactive)
15 | CCCCCCCCOc1ccccc1C(=O)Nc1ccc(C(=O)OCC[N+](C)(CC)CC)cc1 | -27.8% (inactive)
16 | CC1=C(C(=O)O)N2C(=O)[C@@H](NC(=O)[C@H](N)C3=CCC=CC3)[C@H]2SC1 | -3.86% (inactive)
17 | Cc1cc(=O)oc2cc(O)ccc12 | -11.1% (inactive)
